From PubChem BioAssay
Beta cell apopt: blocks beta cell apoptosis. INS-1E cytokine-induced death, ATP luminescence, 48 h; percent of positive-control rescue, neutral wells zero. protection from apoptosis, % (concentration not given with the values). 300,000 tested, 0.8% active. AID 435005;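 active = Every replicate reaches about 75%, or at least half do and their mean reaches it too, limit read from the data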;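 also: 0% = cytokine-treated negative control wells and 100% = positive control rescue; higher means more ATP so stronger rescue from cytokine killing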
CSC inhib: cancer stem cell inhibition; cancer stem cell-like cells viability, luminescence; inhibition, % at 7.5 µM; 300,000 tested, 1.1% active; AID 2717; in the data active = inhibition above about 75%; tested in HMLE shEcad cells
MPTP block: inhibitors of mitochondrial permeability transition pore. 360,000 tested, 1.4% active. isolated mouse mitochondria, Ca2+ swelling absorbance, 30 min. inhibition, % at 10 µM;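 active = inhibition of 50% or more, scaled per plate between neutral and stimulator controls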;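 also: 0% = DMSO wells given calcium and 100% = 1 mM EGTA wells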
SKKanGAS inh: blocks kanamycin growth of S. pyogenes SKKanGAS strain; 300,000 tested, 1.3% active; BacTiter-Glo, 6 h; inhibition, % at 7.5 µM;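 active = mean replicate score, as percent of positive control median, at least 50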;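 also: strain carries kanamycin resistance gene driven by streptokinase promoter and grows in 40 µg/ml kanamycin; loss of luminescence reflects streptokinase promoter inhibition or plain growth inhibition; 0% = median of DMSO wells and 100% = positive control at its reference dose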
Mdm2 MdmX PPI: inhibitors of human Mdm2/MdmX interaction; AID 485346; inhibition, % at 8 µM; SaOS-2 split-luciferase Mdm2/MdmX complementation, luminescence; O15151+Q00987; 330,000 tested, 3% active;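 active = inhibition of at least 50% at 8 µM in the primary screen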
Target sequence (O15151 whole entry, looked up): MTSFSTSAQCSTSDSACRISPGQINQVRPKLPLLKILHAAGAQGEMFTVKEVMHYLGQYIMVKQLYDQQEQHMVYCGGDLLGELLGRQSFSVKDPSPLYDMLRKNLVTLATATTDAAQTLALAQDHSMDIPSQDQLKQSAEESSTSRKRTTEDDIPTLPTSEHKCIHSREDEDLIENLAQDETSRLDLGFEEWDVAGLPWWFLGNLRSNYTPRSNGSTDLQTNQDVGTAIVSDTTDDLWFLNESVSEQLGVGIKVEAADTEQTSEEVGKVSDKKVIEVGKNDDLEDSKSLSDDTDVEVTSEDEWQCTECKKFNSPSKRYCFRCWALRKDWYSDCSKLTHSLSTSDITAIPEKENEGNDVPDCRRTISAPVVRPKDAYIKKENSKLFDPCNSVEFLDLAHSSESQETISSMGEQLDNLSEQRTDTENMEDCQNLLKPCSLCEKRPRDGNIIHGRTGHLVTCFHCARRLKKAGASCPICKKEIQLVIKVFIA
Target sequence (Q00987 whole entry, looked up): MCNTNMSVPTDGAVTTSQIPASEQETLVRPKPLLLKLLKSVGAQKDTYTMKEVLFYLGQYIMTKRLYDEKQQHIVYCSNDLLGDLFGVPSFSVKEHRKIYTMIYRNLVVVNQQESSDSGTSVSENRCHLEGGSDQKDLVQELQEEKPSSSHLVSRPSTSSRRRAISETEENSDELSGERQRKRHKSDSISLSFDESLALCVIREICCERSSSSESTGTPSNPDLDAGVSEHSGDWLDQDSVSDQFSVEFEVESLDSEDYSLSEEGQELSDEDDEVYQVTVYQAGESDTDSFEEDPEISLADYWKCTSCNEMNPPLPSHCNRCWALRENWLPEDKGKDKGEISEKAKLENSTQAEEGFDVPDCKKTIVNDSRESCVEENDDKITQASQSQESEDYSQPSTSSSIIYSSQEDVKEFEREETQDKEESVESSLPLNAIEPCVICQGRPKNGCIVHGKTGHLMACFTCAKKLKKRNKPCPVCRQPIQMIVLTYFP
Calb FLC: affects C. albicans growth with fluconazole; 300,000 tested, 0.57% active; C. albicans CaCi-2 (fluconazole-resistant clinical isolate) + fluconazole, Alamar Blue growth, 48 h; growth inhibition, % (concentration not given with the values);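 active = growth inhibition above about 58% in most replicates, limit read from the data, passing the limit was not always enough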;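 also: all wells also contain fluconazole at 8 µg/ml as a sub-toxic cotreatment; 0% = median of DMSO wells and 100% = median of geldanamycin control wells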
Mdm2 MdmX conf: confirmation of human Mdm2/MdmX interaction inhibitors | shares compounds with Mdm2 MdmX PPI | Mdm2-MdmX binding, luminescent assay | inhibition, % at 8 µM | 10,000 tested, 55% active; in the data active = inhibition above about 40%
FLuc counter: counter-screen for Mdm2/MdmX inhibitors: full-length luciferase; SaOS-2 full-length luciferase counterscreen, luminescence; inhibition, % at 8 µM; shares compounds with Mdm2 MdmX PPI; 6,200 tested, 77% active;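 active = mean inhibition at 8 µM reaching about 37%, which flags the compound as non-specific, limit read from the data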;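 also: p53-null SaOS-2 cells with luciferase driven by a doxycycline-inducible promoter; compound on cells about two nights before reading with doxycycline added after day one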
Numbers without * were called inactive; ? = inconclusive; / = no result shown. A selection: hits, their analogues and other compounds. The true share with any hit is near 5.4%.

SMILES | Beta cell apopt | CSC inhib | MPTP block | SKKanGAS inh | Mdm2 MdmX PPI | Calb FLC | Mdm2 MdmX conf | FLuc counter
COc1ccc(Sc2nnc(-c3ccccc3)cc2C#N)cc1 | 5 | 6 | 1 | 2 | 26 | 1 | / | /
COc1ccc(/C=C/C(=O)NC(=S)NNC(=O)c2cccs2)cc1 | 15 | 12 | 6 | 94* | 54* | 0 | 53* | 73*
CCOc1ccc(N/C(N)=N/c2nc(CSc3nnc(C)s3)cc(=O)[nH]2)cc1 | 1 | ? | 6 | 4 | 67* | 0 | 56* | 81*
FC(F)Oc1ccc(C2=Nn3c(nnc3-c3ccccc3Cl)SC2)cc1OCC1CC1 | 9 | / | 3 | / | -8 | / | / | /
Cc1ccc(/C=N/NC(=O)Cc2ccc(Cl)cc2)c(O)c1 | 83* | 56 | 26 | 101* | 60* | -5 | 54* | 42*
COc1ccc(Cc2nc3c4c(ncn3n2)Oc2c(ccc3ccccc23)C4c2ccc(OC)c(OC)c2)cc1 (configuration not stated) | -2 | -1 | 2 | 13 | 13 | -1 | / | /
O=C(Cc1cccc([N+](=O)[O-])c1)Nc1ccccc1 | / | / | -2 | / | / | / | / | /
COC(=O)c1ccc(/C=C/c2c(-c3ccsc3)oc3ccc(N4CCOCC4)cc23)cc1 | 0 | 109* | 2 | 28 | 57* | 1 | 10 | /
COCCN(Cc1cc2cc3c(cc2nc1Cl)OCO3)C(C)=O | -4 | -3 | 1 | -1 | -14 | ? | / | /
COc1ccc(-c2oc3cc(O)c(OC)c(O)c3c(=O)c2OC)cc1 | / | -7 | -1 | 7 | 27 | -4 | / | /
CCc1nnc(NC(=O)CSc2n[nH]c(-c3ccccc3O)n2)s1 | -3 | 11 | 2 | -10 | -1 | 5 | / | /
COc1ccc(-c2csc3nc(-c4ccc(C)cc4)oc(=O)c23)cc1OC | 17 | 23 | 1 | 4 | 92* | 9 | 21 | /
Cc1cccc(C)c1OCC(=O)NCc1nnc(SCC(=O)NC2CCCCC2C)n1C (configuration not stated) | 2 | -13 | -2 | -11 | 0 | -10 | / | /
CCOC(=O)c1cnc(SCC(=O)Nc2ccc(NC(C)=O)c(OC)c2)nc1N | -3 | -13 | -1 | 5 | -7 | 0 | / | /
CCOC(=O)c1c(CN(C)C)n(C)c2c(O)c(N=NC(N)=O)c3ccc(Br)cc3c12 | -6 | -1 | -1 | 20 | 77* | 71 | 47* | 28
CC1(C)CC(Cc2ccccc2C(F)(F)F)N(C(=O)OC(C)(C)C)C1 (configuration not stated) | / | / | -1 | / | / | / | / | /
Cc1sc2ncnc(N3CCC(C(=O)N(C)CC(=O)Nc4ccc(Cl)c(C(F)(F)F)c4)CC3)c2c1C | / | 96* | -1 | -1 | 81* | -1 | 55* | 29
Cc1ccc2ccc[n+](Cc3ccccc3)c2c1 | 12 | -11 | 1 | -1 | 26 | -15 | / | /
CC(=O)C(Cc1ccccc1)NC(=O)COC(=O)c1cc(S(=O)(=O)N2CCOCC2)ccc1F (configuration not stated) | / | / | 0 | / | / | / | / | /
CC(C)C[C@H](NC(=O)c1[nH]cnc1C(=O)N[C@@H](C)c1ccccc1)C(=O)OCc1ccccc1 | -1 | 0 | 0 | 75* | 51* | 11 | 21 | /
CC(Oc1ccccc1)C(=O)Nc1ccc(NC(=O)c2ccccc2)cc1 (configuration not stated) | -2 | 1 | 2 | 3 | 66* | 0 | 37 | 52*
Cc1ccc(-c2cnc(C3CC3)o2)cc1S(=O)(=O)Nc1ccccc1 | / | / | 0 | 2 | 61* | -10 | 66* | 34
O=C(Nc1nc2ccccc2[nH]1)c1ccccc1F | 89* | 124* | -4 | 80* | 82* | 24 | 81* | 38*
